CBFb-RUNX1 inh = CBF-beta/RUNX1 interaction disruption | Q01196+Q13951 | AlphaScreen CBFb-His/RUNX1-biotin binding, biochemical | Potency, µM (top dose mostly 59.8 µM), for inactives: top-dose activity, negative = inhibition, most hits filed as inhibitors | 230,000 tested, under 10 active | AID 1477; note: % of control where 0% means no effect
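CBF-beta (His) and RUNX1 (biotin), 30 nM each; 20 min preassociation; + compound, 15 min; + beads 50 ng each (Ni, streptavidin), 90 min; RT; AlphaScreen read.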
HTT aggregate = reduces HttQ103-GFP aggregates in PC12 cells; PC12 HttQ103-GFP aggregates, Acumen cytometry, 40 h; AID 1688; Potency, µM (highest dose often 46.1 µM), inactives show at the highest dose activity change, negative = inhibition, hits mostly inhibitors; 1.1% of 220,000 active; note: potency is the fitted concentration of half-maximal effect; % is set by controls: 0 for no effect and ±100 for the full control effect; nearly all actives have a fitted effect of over 60% in size
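PC12/HTTQ103-GFP, ecdysone-inducible; teb 100 nM; cpd qHTS titration; GFP aggregates read on laser cytometer, Ex 488/Em 500-530 nm.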
JMJD2E inh = inhibitors of human JMJD2E histone demethylase; JMJD2E catalytic domain, FDH-coupled NADH fluorescence (FDH is formaldehyde dehydrogenase); B2RXH2; 1.6% of 230,000 active; Potency, µM (highest dose often 57.1 µM), inactives show at the highest dose activity change, negative = inhibition, hits mostly inhibitors; active = well fitted inhibition curve with a large enough effect, not every such curve was filed as active; inconclusive = small, poorly fitted or top-dose-only effect, or another doubt; inactive = no such curve, though single readings can be large or run the other way;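 note: potency is the fitted concentration of half-maximal effect; 0% = wells with enzyme and -100% = buffer wells without enzyme; nearly all actives have a fitted effect of over 50% in size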
Target sequence (B2RXH2 1-337 limits assumed): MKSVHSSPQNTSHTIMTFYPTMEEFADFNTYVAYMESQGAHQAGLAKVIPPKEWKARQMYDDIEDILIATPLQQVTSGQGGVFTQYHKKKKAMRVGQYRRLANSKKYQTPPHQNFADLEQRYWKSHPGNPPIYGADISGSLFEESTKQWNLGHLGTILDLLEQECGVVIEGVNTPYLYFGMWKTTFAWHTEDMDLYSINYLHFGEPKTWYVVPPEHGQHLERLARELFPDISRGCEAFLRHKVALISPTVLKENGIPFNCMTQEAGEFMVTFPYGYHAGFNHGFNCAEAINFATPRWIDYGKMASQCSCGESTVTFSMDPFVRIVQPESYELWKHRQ
HTT cytoprotect = protects HTT-Q103 PC12 cells, measured by ATP; PC12 HTT-Q103 induced, cytoprotection, ATP luminescence, 40 h; Potency, µM (series often up to 56.4 µM), for inactives: cytoprotection (ATP increase), usual class: activators; 0.14% of 230,000 active; AID 1471; note: potency is the fitted concentration of half-maximal effect; % of control where 0% means no effect; nearly all actives have a fitted effect of over 45% in size
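Quantitative HTS on tebufenozide-induced (100 nM) PC12 cells expressing HTTQ103 exon 1–GFP; compounds tested as a concentration series; survival measured via cellular ATP.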
HPGD inh = blocks human HPGD enzyme activity; Potency, µM, for inactives: top-dose activity change, negative = inhibition, actives largely listed as inhibitors; P15428; purified HPGD, NADH fluorescence kinetic, PGE2 substrate; 4.3% of 150,000 active; active = well fitted inhibition curve with a large enough effect, not every such curve was filed as active; inconclusive = small, poorly fitted or top-dose-only effect, or another doubt; inactive = no such curve, though single readings can be large or run the other way; note: potency is the fitted concentration of half-maximal effect; % is set by controls: 0 for no effect and ±100 for the full control effect
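20 nM HPGD preincubated 15 min at room temperature with compound in 50 mM Tris-HCl pH 8, 0.01% Tween 20. Started with 1 mM NAD+ and 30 uM prostaglandin E2; NADH fluorescence (360/450 nm) read 5 times over 30-s intervals, last minus first.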
ALDH1A1 inh = ALDH1A1 (human) enzyme inhibition; P00352; Potency, µM (top dose mostly 75.3 µM), for the others: top-dose activity, negative = inhibition, hits mostly inhibitors; 7.3% of 220,000 active; Purified ALDH1A1, NADH fluorescence, propionaldehyde substrate; AID 1030; active = well fitted inhibition curve with a large enough effect, not every such curve was filed as active; inconclusive = small, poorly fitted or top-dose-only effect, or another doubt; inactive = no such curve, though single readings can be large or run the other way;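 note: potency is the fitted concentration of half-maximal effect; plate controls were no enzyme wells and a reference inhibitor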
The depositor's hits bear a star; ? = inconclusive; / = no result given; [ ] = remark or other dose. Most compounds without a hit are left out; they make up all but 9.8% or so of the library. Unless noted, calls come from the whole dose curve; as a rule, active = well fitted curve in the direction sought with a large enough effect; inconclusive = small, poorly fitted or top-dose-only effect, or another doubt; inactive = no such curve, though single readings can be large; an effect the other way counts as inactive or inconclusive.

SMILES | CBFb-RUNX1 inh | HTT aggregate | JMJD2E inh | HTT cytoprotect | HPGD inh | ALDH1A1 inh
Cc1ccc(-c2nn(-c3ccccc3)cc2CN(Cc2ccccc2)C(=O)c2ccco2)o1 | ? | ? | -7% | -46% | -27% | 11µM*
CCCc1cc(-c2n[nH]c(=S)n2C(C)c2ccccc2)cs1 (configuration not stated) | -1% | ? | -2% | 9% | 13µM* | ?
CC(C)c1onc(C(=O)N2CCN(Cc3ccccc3)CC2)c1[N+](=O)[O-] | -1%[2.36 µM] | -1% | 0% | / | -8% | 2.5µM*
COc1ccc(N2CCN(C(=O)CCN3C(=S)NC(C)(C)CC3C)CC2)cc1 (configuration not stated) | 10% | -13% | -4% | -21% | / | -5%
CCCN(CCC)S(=O)(=O)c1cccc(C(=O)Nc2ccc3c(c2)OCO3)c1 | -2% | -6% | 6% | 15% | -16% | 3.2µM*
O=C(N/N=C/c1ccccc1O)C1(O)c2ccccc2-c2ccccc21 | -21% | 10µM* | ? | 32%[1.9 µM] | -22% | 9%
C#CCCCO/N=C1/C[C@@H](O)[C@@H](O)[C@@H]2[C@H]3C(=O)N(c4ccc(F)cc4F)C(=O)[C@@H]3CC[C@H]12 | 6%[13.1 µM] | / | / | -2%[10 µM] | / | 9%[13.5 µM]
CC(C)NS(=O)(=O)c1ccc(OCC(=O)NCCC2=CCCCC2)cc1 | 6% | 2% | -10% | 4% | -4% | -15%
COc1ccc(C(=O)CCN2CCN(c3ccccc3OC)CC2)cc1 | 13% | ? | -6% | / | / | 0.14µM*
CC(C)Cn1c(CN(C)Cc2ccccc2)nc2c1c(=O)n(C)c(=O)n2C | 7% | ? | -5% | 0%[10 µM] | 3% | 3%
S=C(NCC1CCCO1)NC1CC1 (configuration not stated) | 4% | 19% | 16% | -14% | / | -1%
CCn1c(C)nc2cc(C(=O)N/N=C/c3ccccc3)ccc21 | 7% | -1% | -5% | -75% | / | 1%
COc1ccc(NC(=O)NCCN2C(=O)C3C4C=CC(C4)C3C2=O)cc1 (configuration not stated) | 3% | 2% | 13% | -25% | 2% | ?
Cc1ccc(C(CCN(Cc2ccccc2)C(=O)c2ccco2)c2ccco2)cc1 (configuration not stated) | -23% | 22% | -12% | 16%[10 µM] | ? | 20µM*
COc1cc(/C=N/NC(=O)c2cncc(Br)c2)cc([N+](=O)[O-])c1O | / | -10%[9.22 µM] | 7.9µM* | 22%[10 µM] | / | /
O=C1CC(c2ccccc2)Cc2nc3ncnn3cc21 (configuration not stated) | 4% | -4% | -25% | -27% | -14% | -7%
COc1cc(CNc2ncnc3c2[nH]c2ccc(C)cc23)cc(OC)c1 | -12% | -11%[9.22 µM] | ? | 12%[10 µM] | / | /
C#CCN1C(=O)S/C(=C/c2cc(C)n(CC)c2C)C1=O | -4% | 13% | -8% | -15%[10 µM] | / | 7.5µM*
CC(=O)c1cccc(NC(=O)Nc2cccs2)c1 | -6% | 13µM* | 13% | -12% | -11% | -5%
O=C(NCc1ccccn1)c1ccc(NC(=O)c2ccco2)cc1 | 4% | 13% | 3% | 4%[0.074 µM] | 14µM* | ?
NC(=O)c1c(NC(=O)c2cnccn2)sc2c1CCCC2 | -20% | -4% | -6% | 22%[10 µM] | / | 20µM*
COc1ccc(Oc2ncc3nc(-c4cn(C)c5ccccc45)c(=O)n(C)c3n2)cc1 | / | / | / | 2% | / | 4%
CCC(C(=O)OC)n1cnc2c(nnn2-c2cccc(Cl)c2)c1=O (configuration not stated) | 7% | ? | 0% | 9% | 20µM* | -7%
COc1ccccc1N1CCN(C(=O)CN(c2ccccc2OC)S(=O)(=O)c2ccccc2)CC1 | -4% | 5µM* | -4% | -8% | -7% | 2%
Cc1ccc(S(=O)(=O)CCC(=O)OCc2ccc(S(=O)(=O)C(C)C)cc2)cc1 | -4% | -10%[9.22 µM] | 0% | -41% | / | 2.5µM*
COc1ccc(CCNC(=O)/C=C/c2ccc(OC)c(S(=O)(=O)N3CCOCC3)c2)cc1 | 22% | -15%[9.22 µM] | -4% | -12%[10 µM] | / | /
CC(C)(C)C(=O)Nc1ccc(-c2cn3ccsc3n2)cc1 | 5% | 12% | -5% | -104% | 0% | -2%
Cc1ccc2oc(-c3ccccc3C(=O)O)cc(=O)c2c1 | 5% | 9% | ? | 15%[0.074 µM] | -28% | -3%
